Bioassay records deposited in PubChem by National Center for Advancing Translational Sciences (NCATS).
LASV entry inh: Lassa virus entry inhibition; Lassa virus pseudotype entry inhibition, cell reporter; Potency, µM (series often up to 37.9 µM), inactives show at the top dose activity change, negative = inhibition, usual class: inhibitors; 1.2% of 300,000 active; calls by dose curve; tested in HEK293 cells; note: potency is the fitted concentration of half-maximal effect; % is set by controls: 0 for no effect and ±100 for the full control effect; nearly all actives have a fitted effect of over 50% in size
Shiga toxin inh: Shiga toxin inhibition. Vero cells, Shiga toxin protein synthesis inhibition reporter. inhibition, % at 38.7 µM. 9.2% of 290,000 active; in the data active = inhibition mostly above about 28%, no sharp cut-off; inactive = mostly below about 43%; note: 0% is about no effect
Cycloheximide cs: counter-screen for Shiga toxin inhibitors: cycloheximide protein synthesis inhibition; cell reporter, cycloheximide protein synthesis inhibition counterscreen; 12% of 300,000 active; AID 2314; max response, %; in the data active = max response mostly above about 13%, no sharp cut-off; inactive = mostly below about 14%; note: read at 38.3 µM for the half of the compounds with a filed dose; 0% is about no effect
MARV entry inh: blocks Marburg virus binding to or entry into cells; Potency, µM (series often up to 37.8 µM), inactives show at the top dose activity change, negative = inhibition, hits mostly inhibitors; AID 540276; Marburg virus pseudotyped entry inhibition, cell reporter; 1.8% of 300,000 active; calls by dose curve; tested in HEK293 cells; note: potency is the fitted concentration of half-maximal effect; % is set by controls: 0 for no effect and ±100 for the full control effect
AMA1 RON2 block: inhibitors of Plasmodium falciparum AMA1-RON2 interaction; 0.2% of 360,000 active; AlphaScreen AMA1-biotinylated RON2 peptide binding; Potency, µM (top dose mostly 58.2 µM), inactives show at the highest dose activity change, negative = inhibition, actives largely listed as inhibitors; active = well fitted inhibition curve with a large enough effect; inconclusive = small, poorly fitted or top-dose-only effect; inactive = no such curve, though single readings can be large or run the other way;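 note: potency is the fitted concentration of half-maximal effect; 0% = vehicle wells and -100% = peptide control; nearly all actives have a fitted effect of over 45% in size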
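AMA1 (3D7) with his tag at 25 nM final met compounds first, then biotinylated RON2 peptide at 25 nM; detection used donor plus acceptor beads, 10 µg/mL apiece, read by AlphaScreen after 30 min at room temperature.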
Starred values were filed as active, the others as inactive; ? = inconclusive; / = no result shown; + = active, no number; [ ] = another dose, or the depositor's remark. The full list was thinned out, with hits kept by preference.

SMILES	LASV entry inh	Shiga toxin inh	Cycloheximide cs	MARV entry inh	AMA1 RON2 block
Cc1ccc(-c2nnnn2CS(=O)(=O)c2ccccc2)cc1	19.2%	19.7	19.2*	0.3%	9.7%
O=C(O)/C=C/c1coc2ccc(F)cc2c1=O	8.2%	+	23.2*	11.0%	4.5%[11.6 µM]
Cc1nc(C(C)NC(=O)CCc2nnc(CCCc3ccccc3)o2)c(C)s1 (stereo not given)	15.8%	74.8*	31.7*	-1.2%[46.1 µM]	-8.8%
CCN(CC)c1ccc(NC2=C(Cl)C(=O)c3ccccc3C2=O)cc1	5.62µM*	128.3*	59.7*	3.98µM*	6.31µM*
C/C(Cc1ccccc1)=N\NC(=O)CNC(=O)c1cccc(F)c1	15.6%[46.1 µM]	-2.5	-1.4	?	8.9%
Cc1ccc(C(c2sc3ncnn3c2O)N2CCC(C)CC2)cc1 (stereo not given)	/	0.6	1.5	/	10.7%
NC(=O)[C@@H]1CCCN1Cc1nc(-c2cccs2)no1	17.7%	-13.7	-2.6	5.5%	4.7%
CC(=O)c1ccc(NC(=O)c2noc(C(C)C)c2[N+](=O)[O-])cc1	/	37.5	40.6*	/	0.0%
CCCCn1c(=O)[nH]c2nc3cc(N)ccc3nc2c1=O	?	81.0*	79.9*	17.8%	-7.2%
COc1ccc(CCN(CC(=O)NC2CCCC2)C(=O)Cn2nnc(-c3ccc(C)o3)n2)cc1OC	-22.5%	-7.8	5.3	0.0%[46.1 µM]	-0.7%
O=C(NCCCN1CCCC1=O)c1ccc(Cl)c(S(=O)(=O)N2CCCCC2)c1	/	/	/	/	7.9%
O=C(Nc1ccc(CN2CCOCC2)cc1)c1ccccc1F	-1.7%	91.6*	41.9*	-16.4%	0.0%
Cc1ccc(OCc2cc(C(=O)N3CCCCCCC3)no2)cc1C	/	37.7*	20.2*	/	-0.7%
COc1cccc(NC(=O)c2ccc(CN3CCN(c4ccccc4)CC3)cc2)c1	?	26.5*	16.7*	5.8µM*	-25.6%
COC(=O)/C(=C\c1cc(OC)c(OC)c(OC)c1)c1nc2ccccc2[nH]1	?	37.5	21.6*	-16.1%[46.1 µM]	37.1%
O=C(Nc1ccc(F)cc1F)c1ccc(-n2cncn2)nc1	11.3%	-6.5	-0.3	16.4%	8.7%
Cn1cccc1/C=C1\SC(=Nc2cccc(O)c2)NC1=O	/	99.6*	40.3*	/	-22.9%
COc1ccc(NC(=O)c2cc(-c3ccccc3O)n[nH]2)cc1Cl	-2.1%[46.1 µM]	51.3*	12.1	?	76.8%
Cn1c2ccccc2c2cnn(CC(=O)N3CCCCC3)c(=O)c21	/	29.9	17.3*	/	-4.6%
COc1ccc(-c2nn(-c3ccc(F)cc3)c3c2cnc2cc4c(cc23)OCO4)cc1	24.8%[46.1 µM]	/	/	/	/
CCn1ccnc1CN(C)C(=O)c1cc(COc2c(F)cccc2F)on1	/	17.9	9.3	/	30.9%
COc1ccc(NS(=O)(=O)c2ccc(Oc3cccc(C(=O)O)c3)cc2)cc1	-4.1%	-12.9	-1.8	9.0%[46.1 µM]	13.0%
Cc1ccccc1Nc1nc(CSc2nnc(-c3ccoc3C)n2C)cs1	-8.6%	58.3	20.6*	-0.7%	6.0%
CCCCOC(=O)c1ccc(NC(=O)c2cc(Cl)c(Cl)cc2C(=O)O)cc1	/	65.6*	32.0*	-24.8%[46.1 µM]	11.0%
CCCn1c(C)nnc1SCC(=O)NC1CCCCC1	/	-9.5	-2.4	/	-12.1%
SMILES	LASV entry inh	Shiga toxin inh	Cycloheximide cs	MARV entry inh	AMA1 RON2 block
CCNC(=O)COC(=O)c1[nH]c(C)c(C(=O)OC)c1C	0.2%	71.0*	42.5*	?	3.8%
CCCCc1nc2ccccc2c(=O)n1-c1cccc(OC)c1	13.8%[46.1 µM]	/	/	/	/
O=C(COC(=O)c1cccs1)Nc1nc(-c2ccccc2)cs1	?	21.5	1.5	22.2%	-9.1%
CCc1cc(-c2cnnn2Cc2ccccc2)ccc1-c1cn(CC(C)C)nn1	?	/	/	/	0.0%
CNc1nc2c3ccccc3n(C(C)=O)c2s1	10.1%	-6.2	8.8	17.6%[46.1 µM]	-9.6%
Cc1c2c(=O)n(-c3nc4ccccc4s3)nc-2cc(O)n1Cc1ccccc1	/	22.3	11.4	/	71.2%
COc1ccc(OCc2cc(C(=O)NCCN3CCCc4ccccc43)no2)c(Cl)c1	?	15.4	15.7*	-24.9%	-22.3%
COC(=O)c1ccc(-c2ccc(/C=N/NC(=O)Cc3nnc(N)s3)o2)cc1	9.9%	39.5	24.3*	?	28.4%
O=C(O)c1ccc(N/N=C/c2cccc3cccnc23)cc1	/	83.1*	48.6*	/	5.3%
Cc1cc2oc(C(=O)N(Cc3ccc(N(C)C)cc3)CC3CCCO3)c(C)c2cc1Cl (stereo not given)	?	/	/	-0.8%[46.1 µM]	/
O=C(Nc1ccc(Cl)cc1F)c1ccccc1Br	?	129.9*	63.2*	?	-3.8%
CCCCOc1ncnc2c1[nH]c1ccc(OCC)cc12	-9.0%	8.6	11.7	13.4%	0.1%
Cc1cccc(COc2ncnc3nc[nH]c23)c1	?	35.2*	14.7	-2.5%	132.1%
Cc1nc(SCC(=O)NCc2ccco2)c2c(C)c(C)sc2n1	?	-6.2	8.1	14.6µM*	12.3%
